From PubChem
A selection: hits, their analogues and other compounds. The true share with any hit is near 5.9%.
VP16 counter: counter-screen for ROR gamma inhibitors: Gal4-VP16 reporter. Drosophila S2 Gal4-VP16 UAS-luciferase, luminescence, 20 h. Potency, µM (titrated, usually from 53.6 µM), for inactives: at the highest dose activity, negative = inhibition, usual class: inhibitors. 310,000 tested, 3.5% active;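 also: Gal4-VP16 expression switched on by copper sulfate through the metallothionein promoter; potency is read from the fitted curve at half-maximal effect; nearly all actives have a fitted effect of over 50% in size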
GALK inhibitor: galactokinase (human) inhibition; P51570; Purified GALK, Kinase-Glo residual ATP luminescence; Potency, µM (highest dose often 57.5 µM), for the others: top-dose activity change, negative = inhibition, most hits filed as inhibitors; 270,000 tested, 0.007% active; also: potency is read from the fitted curve at half-maximal effect
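Luminescence from leftover ATP (Ultra-Glo luciferase/luciferin) served as read-out after a 1 h room-temperature reaction of 5 nM GALK with 35 uM ATP and 100 uM galactose.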
TrxR1 substrate: rat thioredoxin reductase 1 substrate activity. purified TrxR1 substrate turnover, NADPH consumption readout. Potency, µM (doses to about 114 µM), inactives show at the top dose activity change, negative = substrate turnover. 390,000 tested, 0.01% active. AID 588456; also: potency is read from the fitted curve at half-maximal effect; nearly all actives have a fitted effect of over 50% in size
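Rat TrxR1, dispensed at 90 nM, was prereduced with 400 uM NADPH (final) for 5 min at ~22 deg C, then incubated with compound 15 min before 400 uM selenite. A first-read NADPH fluorescence drop versus no-compound background flagged substrates.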
rTrxR1 inhibitor: blocks rat thioredoxin reductase 1. Potency, µM (series often up to 114 µM), for inactives: top-dose activity change, negative = inhibition, actives largely listed as inhibitors. O89049. recombinant rTrxR1, NADPH fluorescence consumption, selenite substrate. 390,000 tested, 1% active; also: potency is read from the fitted curve at half-maximal effect; nearly all actives have a fitted effect of over 65% in size
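Rat TrxR1 (90 nM in the dispensed reagent) was pre-reduced with 400 uM NADPH for 5 min at room temperature, then incubated with compound for 15 min. After 400 uM selenite was added, NADPH fluorescence (Ex 340/Em 450 nm) was followed for 8 min.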
Coupling enz: coupling enzyme interference in Giardia aldolase counter-screen; 290,000 tested, 0.67% active; coupling enzyme system counterscreen, AmpLite Red fluorescence; activity change, negative = inhibition, % at 58.2 µM, hits read low; in the data active = activity change below about -30%
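Fluorescence at 525 nm excitation and 598 nm emission measured inhibition of the coupled detection system without aldolase. Compounds (at 57.5 uM final) were preincubated 10 min at room temperature with coupling enzyme reagent before a 20 min substrate/AmpLite Red step.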
RORgamma inh: inhibitors of mouse ROR gamma transcriptional activity | Potency, µM (doses to about 53.6 µM), for the others: at the highest dose activity change, negative = inhibition, actives largely listed as inhibitors | P51450 | Drosophila S2 Gal4-RORgamma UAS-luciferase reporter, 20 h | AID 2551 | 310,000 tested, 5.4% active; also: potency is read from the fitted curve at half-maximal effect; nearly all actives have a fitted effect of over 60% in size
Target sequence (P51450 whole entry, looked up, the tested form may be a part): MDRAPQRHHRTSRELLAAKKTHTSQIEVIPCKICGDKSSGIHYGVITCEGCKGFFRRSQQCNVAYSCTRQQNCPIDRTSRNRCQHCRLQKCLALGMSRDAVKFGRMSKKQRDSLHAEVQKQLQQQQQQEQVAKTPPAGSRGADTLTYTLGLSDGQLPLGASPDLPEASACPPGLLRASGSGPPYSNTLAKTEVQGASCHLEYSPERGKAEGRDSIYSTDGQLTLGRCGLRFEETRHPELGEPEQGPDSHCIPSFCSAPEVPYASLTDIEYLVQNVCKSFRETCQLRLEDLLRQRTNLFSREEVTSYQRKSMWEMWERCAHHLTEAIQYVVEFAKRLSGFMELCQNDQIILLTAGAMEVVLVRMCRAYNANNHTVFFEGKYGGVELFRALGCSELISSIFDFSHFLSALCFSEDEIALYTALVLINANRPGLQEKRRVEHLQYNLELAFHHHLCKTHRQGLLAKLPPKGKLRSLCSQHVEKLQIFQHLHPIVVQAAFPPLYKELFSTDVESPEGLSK
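Schneider cells (Drosophila), stable Gal4 DBD–ROR gamma + UAS-luc; 1 hr cmpd preincubation; Cu2+ induction 700 uM final; 20 hr ambient; luminescence.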
Numbers without * were called inactive; ? = inconclusive; / = no result shown; ! = not active in a repeat; [ ] = another dose, or the depositor's remark. Unless noted, calls follow the shape of the dose curve; as a rule, active = well fitted curve in the direction sought with a large enough effect; inconclusive = small, poorly fitted or top-dose-only effect, or another doubt; inactive = no such curve, though single readings can be large; an effect the other way counts as inactive or inconclusive. % is scaled to controls: 0 for no effect and ±100 for the full control effect.

SMILES	VP16 counter	GALK inhibitor	TrxR1 substrate	rTrxR1 inhibitor	Coupling enz	RORgamma inh
C#CCOCOCC#CCN(CC)CC	-11%	0%	1%	9%[57.1 µM]	1	6%
CCc1ccc(N2C(=O)NC(=O)/C(=C\c3cccn3CCOc3ccc(C(C)C)cc3)C2=O)cc1	0.4µM*	-3%	-1%	-10%	6	-22%
CCCCOCCOP(=O)(OCCOCCCC)OCCOCCCC	7%	/	/	/	/	0%
Cc1ccccc1OCC(=O)N1CCN(CCc2ccccn2)CC1	/	/	0%	8%	/	/
COc1ccc(OCCn2cc(/C=C(\C#N)C(=O)NCc3ccco3)c3ccccc32)cc1	3.5µM*	/	-4%	-13%	-3	-41%
O=C1C=CC(=O)C=C1	1%	/	6%[57.1 µM]	9%[57.1 µM]	/	11µM*
Cc1cccc(N=Nc2ccc(N(C)C)cc2)c1	13µM*	-2%	1%	?	0	7.9µM*
O=C1C(Cc2cnc[nH]2)NC(=S)N1c1ccccc1 (configuration not stated)	-6%	0%	-1%	-2%	-2	-22%
COc1cc2c(ccc3c4cc(OC)c(OC)cc4c[n+](C)c23)cc1O	/	/	0%	4%	/	/
CCN(C(=O)CSc1ncccc1C(=O)Oc1cccc([N+](=O)[O-])c1)c1cccc(C)c1	?	0%	3%	8%	1	-16%
C[C@@H]1CC2C3CC=C4C[C@@H](O)CC[C@]4(C)C3CC[C@]2(C)[C@H]1O (some centres not stated)	/	/	1%	9%	/	/
CCC(=NCc1ccc(F)cc1)c1c(O)n(C)c(=O)n(C)c1=O	22µM*	-1%	6%	12%	0	24%
CCN1CCN(c2nc3c(c(=O)[nH]2)CCCC3)CC1	2%	5%	-5%	-4%	0	-2%
O=C1NC(=O)C2(CCCc3ccc(N(CCCl)CCCl)cc32)N1 (configuration not stated)	/	/	3%	20µM*	/	/
O=C(N/N=C/c1c(O)n(Cc2ccc(F)cc2)c(=O)[nH]c1=O)c1ccccc1	12%	-3%	2%[57.1 µM]	1%[57.1 µM]	4	13µM*
COc1ccc(N2C(=O)NC(=O)/C(=C/c3cccc(OC(=O)c4cccs4)c3)C2=O)cc1Cl	14%	-3%	-8%	10µM*	8	-4%
C=CCN1C(=O)/C(=C/c2ccc3c(c2)CCCN3CCC)C(=O)NC1=S	?	-4%	0%[57.1 µM]	10µM*	-4	?
COc1ccc(C(=O)C2CCCN(C3CSCCSC3)C2)c(C)c1 (configuration not stated)	2%	5%	0%	7%	5	10µM*
O=C1c2ccccc2C(=O)C1C(=O)C(c1ccccc1)c1ccccc1	8%	/	/	/	/	19%
O=c1oc(Cl)c(Cl)c2ccccc12	/	/	4%[57.1 µM]	7.5µM*	/	/
O=C(CCCCCn1c(=S)[nH]c2ccccc2c1=O)N1CCC2(CC1)OCCO2	?	-1%	1%	-12%	3	10µM*
CCCSP1(=S)NCCCO1 (configuration not stated)	-1%	3%	-6%	2%	-5	-1%[10 µM]
CCCCn1c(=O)c(C(=O)NCc2ccccc2Cl)c(O)c2ccccc21	1%	4%	4%	15%	-2	16µM*
O=C(N=Nc1c(O)[nH]c(=O)[nH]c1=O)C1COc2cc3ccccc3cc2O1 (configuration not stated)	-4%	9%	1%[57.1 µM]	19%[57.1 µM]	-30*	16%
CC(=O)N1CCN(c2ccc(OC[C@@H]3CO[C@@](Cn4ccnc4)(c4ccc(Cl)cc4Cl)O3)cc2)CC1	-8%[17 µM]	/	-5%	9%	3	1%[16.9 µM]
SMILES	VP16 counter	GALK inhibitor	TrxR1 substrate	rTrxR1 inhibitor	Coupling enz	RORgamma inh
CCOc1ccc(CCNC(=O)c2cnc3sc(N4CCCC4)nn3c2=O)cc1	/	/	26%[57.1 µM]	5%[57.1 µM]	/	/
Cc1ncc(CN2CCCC(C(=O)c3cccc(OC(C)C)c3)C2)s1 (configuration not stated)	26%	7%	4%	14%	1	?
c1nc[n]([Sn]([CH]2CCCCC2)([CH]2CCCCC2)[CH]2CCCCC2)n1	22µM*	/	/	/	1	?
O=[N+]([O-])c1ccc(-c2ccccc2)c([As](=O)(O)O)c1	-7%	-2%	6%[57.1 µM]	?	-3	-1%
C=CCCl	-3%	/	/	/	/	-4%
N#CC1=C(N)Oc2n[nH]c(-c3cccs3)c2C1c1ccsc1 (configuration not stated)	-4%	-2%	-2%	?	-14	0%
C(=NC1CCCCC1)c1c[nH]c2ccccc12	/	/	2%[57.1 µM]	8%[57.1 µM]	/	/
COC(=O)C1=C(c2ccccc2)C[C@@H]2CC[C@H]1N2C(=O)NCCCOC(C)C	/	/	-4%	4%	/	/
O=C1NC(=O)N(Cc2ccco2)C(=O)/C1=C/C=C/c1ccco1	3%	-2%	-4%	35µM*	-1	4%
O=C(O)CCC(=O)NCCC1=c2ccccc2=N/C1=C\c1c(O)n(Cc2ccc(F)cc2)c(=S)[nH]c1=O	2%	-15%	6%	35µM*	4	-10%
CC(C)N(CC(O)c1cccc([N+](=O)[O-])c1)C(C)C (configuration not stated)	-11%	/	3%	20%	-1	-3%
CCN(CC)CCN1C(=O)CN=C(c2ccccc2F)c2cc(Cl)ccc21	-6%	/	/	/	/	-1%[10 µM]
Cc1ccc(OCCn2cccc2/C=C2/C(=O)NC(=O)N(Cc3ccco3)C2=O)cc1	?	/	4%	40µM*	1	44%
CN(N=O)c1cc(O)ccc1O	/	/	3%[57.1 µM]	0.75µM*	/	/
O=Cc1ccc2c(c1)OCO2	6%	/	/	/	/	0%
